Several values for one entry are separate records, joined by “and”; a condition that tells them apart may be missing. Equal values may be shown once. Records with an inconclusive call do not appear. Entries that show only a call come without a potency. More than one record can exist for a structure, and the calls need not agree. Activity calls are given as the source filed them. Calls come from the whole dose curve; as a rule, active = well fitted activation curve with a large enough effect in the repeat runs; inconclusive = weak or mixed curves; inactive = flat fitted curve, though single readings scatter.
Potency is the fitted concentration of half-maximal effect.

One test in a line: A CellTox Green Cytotoxicity Assay to monitor cytotoxicity in HepG2 cells - 32 hour (AID 1224883). Note: nearly all actives have a fitted effect of over 50% in size. Particulars: CellTox Green fluorescence; series mostly up to 76.8 µM. Put shortly: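 Using 1536-well format, dye-containing HepG2 suspension was seeded, allowed 5 h at 37 C/5% CO2, dosed by pintool with compounds, positive and negative controls, and imaged for fluorescence across 40 h.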
Consider `CC1=CCC(C(C)(C)O)CC1` (stereo not drawn), for which the Potency result was “inactive and 21.9 µM (active)”.
Consider `Nc1ncn([C@@H]2O[C@H](CO)[C@@H](O)[C@H]2O)c(=O)n1`, for which the Potency result is “inactive”.
For `CCOC(=O)C(C#N)=C(c1ccccc1)c1ccccc1`, the Potency result is “inactive”.
In the case of `CCC(C)(O)CCCC(C)C` (stereo not drawn), the Potency result is “inactive”.
On the same count and under the same terms, next, `CCCCNS(=O)(=O)c1ccccc1`: “inactive”; `CC(C)CC(C)(O)C#CC(C)(O)CC(C)C` (stereo not drawn): “inactive”.
For `c1ccc2c(c1)c1cccc3ccc4cccc2c4c31`, the Potency result was “inactive”.
With `O=C(/C=C/c1ccccc1)OCc1ccccc1`, the Potency entry is “inactive”.
Same read-out and setting: next, `CC(C)(C)NC(=O)[C@H]1CC[C@H]2[C@@H]3CC[C@H]4NC(=O)C=C[C@]4(C)[C@H]3CC[C@]12C`: “inactive”; `CCCc1c(OCCCCc2nn[nH]n2)ccc(C(C)=O)c1O`: “inactive”.
On to `CCCCCCCCCCCO`, for which the Potency result is “inactive”.
In the case of `COc1ccc(OC)c(C(O)CNC(=O)CN)c1` (stereo not drawn), the Potency result was “inactive”.
On to `COC(=O)Nc1nc2ccc(S(=O)c3ccccc3)cc2[nH]1` (stereo not drawn), for which the Potency entry was “inactive and 952 nM (active)”.
Turning to `Cc1ncc[nH]1`, the Potency result was “inactive”.
Regarding `Cc1ccc(C(=O)c2cc(O)c(O)c([N+](=O)[O-])c2)cc1`, the Potency result was “inactive”.
`CN1C(C(=O)Nc2ccccn2)=C(O)c2ccccc2S1(=O)=O`: the Potency entry is “inactive”.
As for `Cc1c(OCC(F)(F)F)ccnc1CS(=O)c1nc2ccccc2[nH]1` (stereo not drawn), the Potency result is “inactive”.
As to `Nc1ccc(Nc2ccccc2)cc1`, the Potency entry was “inactive”.
Turning to `COc1cc([C@@H]2c3cc4c(cc3[C@H](O)[C@H]3COC(=O)[C@H]23)OCO4)cc(OC)c1OC`, the Potency result was “inactive”.
With `CC(C)OC=O`, the Potency entry was “inactive”.
Consider `OC(CCl)CCl`, for which the Potency entry was “inactive”.
For `CC(C)OB(OC(C)C)OC(C)C`, the Potency result is “inactive”.
Regarding `C[Si](C)(C)O[Si](C)(C)C`, the Potency entry is “inactive”.
In the case of `c1cc(-c2ccncc2)ccn1`, the Potency result is “inactive”.
Consider `NNc1ccc(C(=O)O)cc1`, for which the Potency entry is “inactive”.
Same read-out and setting: next, `O=C(OCc1ccccc1)c1ccccc1O`: “inactive”; `NC=O`: “inactive”.
On to `Cc1cc2nc3c(=O)[nH]c(=O)nc-3n(C[C@H](O)[C@H](O)[C@H](O)CO)c2cc1C`, for which the Potency was 43.2 µM (active) and 40.5 µM (active) and 11.7 µM (active).
For `Nc1ncnc2nc[nH]c12`, the Potency result was “inactive”.
As to `CC(CCC(=O)O)(c1ccc(O)cc1)c1ccc(O)cc1`, the Potency result was “inactive”.
As to `C=C(C)C1CC=C(C)CC1` (stereo not drawn), the Potency result is “inactive”.
As to `Cc1[nH]c(=O)c(C#N)cc1-c1ccncc1`, the Potency result was “inactive”.
For `O=C(c1ccccc1)c1ccc(O)cc1O`, the Potency result was “inactive and 43.6 µM (active)”.
As for `CCCCCCCCCC(=O)OC`, the Potency result is “inactive”.
With `Cc1cccc(C(=O)O)c1`, the Potency result is “inactive”.
The same measure, in the same setting: with `c1ccc(Nc2ccccc2)cc1` the figure was 38.9 µM (active) and inactive.
Regarding `CCCC(=O)O`, the Potency entry was “inactive”.
As for `O=[N+]([O-])c1ccc2c(c1)Cc1ccccc1-2`, the Potency entry was “inactive”.
As for `OCCO`, the Potency result was “inactive”.

The nature of a further test: A CellTox Green Cytotoxicity Assay to monitor cytotoxicity in HEK293 cells - 8 hour (AID 1224884). Note: nearly all actives have a fitted effect of over 35% in size. Conditions: CellTox Green fluorescence; series mostly up to 76.8 µM. Put shortly: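 Fluorescence intensity, read at 0, 8, 16, 24, 32 and 40 h of compound treatment, reflected dye binding to DNA of dead HEK293 cells; compounds (23 nL, DMSO) were added 5 h after plating cells with reagent.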
Consider `CC1=CCC(C(C)(C)O)CC1` (stereo not drawn), for which the Potency result is “inactive and 17.4 µM (active)”.
Turning to `Nc1ncn([C@@H]2O[C@H](CO)[C@@H](O)[C@H]2O)c(=O)n1`, the Potency entry is “inactive”.
Regarding `CCOC(=O)C(C#N)=C(c1ccccc1)c1ccccc1`, the Potency entry was “inactive”.
With `CCC(C)(O)CCCC(C)C` (stereo not drawn), the Potency entry was “inactive”.
On the same count and under the same terms, next, `CCCCNS(=O)(=O)c1ccccc1`: “inactive”; `CC(C)CC(C)(O)C#CC(C)(O)CC(C)C` (stereo not drawn): “inactive”; `c1ccc2c(c1)c1cccc3ccc4cccc2c4c31`: “inactive”.
As to `O=C(/C=C/c1ccccc1)OCc1ccccc1`, the Potency result was “inactive”.
On to `CC(C)(C)NC(=O)[C@H]1CC[C@H]2[C@@H]3CC[C@H]4NC(=O)C=C[C@]4(C)[C@H]3CC[C@]12C`, for which the Potency entry is “inactive”.
Regarding `CCCc1c(OCCCCc2nn[nH]n2)ccc(C(C)=O)c1O`, the Potency result was “inactive”.
Regarding `CCCCCCCCCCCO`, the Potency entry was “inactive”.
With `COc1ccc(OC)c(C(O)CNC(=O)CN)c1` (stereo not drawn), the Potency result is “inactive”.
Same read-out and setting: next, `COC(=O)Nc1nc2ccc(S(=O)c3ccccc3)cc2[nH]1` (stereo not drawn): “inactive”; `Cc1ncc[nH]1`: “inactive”.
Same read-out and setting: next, `Cc1ccc(C(=O)c2cc(O)c(O)c([N+](=O)[O-])c2)cc1`: “inactive”; `CN1C(C(=O)Nc2ccccn2)=C(O)c2ccccc2S1(=O)=O`: “inactive”; `Cc1c(OCC(F)(F)F)ccnc1CS(=O)c1nc2ccccc2[nH]1` (stereo not drawn): “inactive”.
On to `Nc1ccc(Nc2ccccc2)cc1`, for which the Potency entry was “inactive”.
For `COc1cc([C@@H]2c3cc4c(cc3[C@H](O)[C@H]3COC(=O)[C@H]23)OCO4)cc(OC)c1OC`, the Potency entry was “inactive”.
As to `CC(C)OC=O`, the Potency entry is “inactive”.
For `OC(CCl)CCl`, the Potency entry is “inactive”.
The same measure, in the same setting: next, `CC(C)OB(OC(C)C)OC(C)C`: “inactive”.
On to `C[Si](C)(C)O[Si](C)(C)C`, for which the Potency entry was “inactive”.
Still for that read-out and setting: with `c1cc(-c2ccncc2)ccn1` the entry was “inactive”.
As to `NNc1ccc(C(=O)O)cc1`, the Potency result is “inactive”.
For `O=C(OCc1ccccc1)c1ccccc1O`, the Potency result was “inactive”.
`NC=O`: the Potency result was “inactive”.
Regarding `Cc1cc2nc3c(=O)[nH]c(=O)nc-3n(C[C@H](O)[C@H](O)[C@H](O)CO)c2cc1C`, the Potency was 43.2 µM (active) and 40.5 µM (active) and 11.7 µM (active).
On to `Nc1ncnc2nc[nH]c12`, for which the Potency entry was “inactive”.
`CC(CCC(=O)O)(c1ccc(O)cc1)c1ccc(O)cc1`: the Potency result is “inactive”.
Turning to `C=C(C)C1CC=C(C)CC1` (stereo not drawn), the Potency entry was “inactive”.
For the molecule `Cc1[nH]c(=O)c(C#N)cc1-c1ccncc1`, the Potency entry was “inactive”.
Same read-out and setting: next, `O=C(c1ccccc1)c1ccc(O)cc1O`: “inactive”; `CCCCCCCCCC(=O)OC`: “inactive”.
Regarding `Cc1cccc(C(=O)O)c1`, the Potency entry was “inactive”.
On to `c1ccc(Nc2ccccc2)cc1`, for which the Potency result was “inactive”.
On to `CCCC(=O)O`, for which the Potency result is “inactive”.
`O=[N+]([O-])c1ccc2c(c1)Cc1ccccc1-2`: the Potency result was “inactive”.
With `OCCO`, the Potency result was “inactive”.

Source of the values: PubChem BioAssay (Tox21).
